Measured values: PubChem BioAssay AID1347076 (National Center for Advancing Translational Sciences (NCATS), 2019)
Hit rate of the full screen: of about 400,000 compounds, about 13,000 (3.2%) were called active. Inconclusive results (about 18%) are left out. The entries come from a sample that favours actives as a whole. Unmarked numbers belong to inactive results. Calls follow the shape of the dose curve; as a rule, active = well fitted cell-killing curve with a large enough effect; inconclusive = small, poorly fitted or top-dose-only effect, or effect the other way; inactive = flat fitted curve, though single readings scatter.

experiment: qHTS assay for MDR1-selective chemotherapeutics: Primary screen using the drug-selected MDR subline cells KB-V1; conditions: KB-V1 MDR cells viability, CellTiter-Glo, 72 h; series mostly up to 46.1 µM; activity change, negative = cytotoxicity: at the top concentration; also: nearly all actives have a fitted effect of over 60% in size
In short: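 Drug-selected KB-V1 cells, grown in DMEM lacking phenol red with 10% FBS, receive compound titrations; after three days at 37 degrees C, surviving cell ATP is quantified by CellTiter-Glo luminescence and responses normalized and curve-fitted.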
% is scaled to controls: 0 for no effect and ±100 for the full control effect; potency is read from the fitted curve at half-maximal effect.

Structure (SMILES) | activity change, negative = cytotoxicity [%] | Potency
CCOC(=O)c1c(NC(=O)COC(=O)c2ccc(S(=O)(=O)C(F)F)cc2)sc(C(=O)N(C)C)c1C | -11.7 | 
CCc1nc2onc(C)c2c(=O)n1CC(=O)O | 20.4 | 
COc1cc(Cl)c(C)cc1NC(=O)CSc1nnc(-c2ccco2)n1CC(C)C |  | 4.11 µM (active)
CCOc1ccc(NC(=O)c2cc3c(=O)n(Cc4cccs4)ccc3nc2C)cc1 | -7.46 | 
OC[C@@H]1O[C@H](n2cnc3c(SCc4ccccc4)ncnc32)[C@H](O)[C@H]1O | 0 | 
C[C@H]1CN([C@@H](C)CO)S(=O)(=O)c2ccc(-c3cccc(F)c3)cc2O[C@@H]1CN(C)C | -17.3 | 
COc1cccc(Cn2c(SCc3ccc(C(=O)N4CCCCC4)cc3)nc3ccncc32)c1 | 13.1 | 
COc1ccc(-c2cc(NC=O)c3ncc(-c4cccc(C(=O)N(C)C)c4)n3c2)c(OC)c1 | 6.08 | 
COc1ccc(Cl)cc1-c1cc(C(=O)Nc2cc(OC)c(OC)c(OC)c2)[nH]n1 | -24.4 | 
Cc1ccc(C(=O)Nc2ccc(C(=O)O)cc2)cc1S(=O)(=O)Nc1ccccc1 | 1.49 | 
CCC(c1nnnn1Cc1ccccc1)N(Cc1cc2cc(OC)ccc2[nH]c1=O)CC1CCCO1 (stereo unspecified) | -4.04 | 
Cc1cccc(/C=N/NC(=O)CNc2cccc3ccccc23)n1 |  | 14.6 µM (active)
O=C(COc1cccnc1[N+](=O)[O-])Nc1ccc(Cl)cc1F | 4.4 | 
CCOC(=O)c1cccc(NC(=O)CCc2c(C)nc3ncnn3c2C)c1 | -2.85 | 
CC(C)c1ccc(S(=O)(=O)Nc2ccc(O)c(Sc3nc4ccccc4s3)c2)cc1 |  | 16.4 µM (active)
CSc1ncccc1C(=O)N1CCCC(CCC(=O)NCc2ccccc2F)C1 (stereo unspecified) | -19.4 | 
COc1ccccc1-n1c(-c2cc(-c3ccco3)[nH]n2)n[nH]c1=S | 2.88 | 
CCC(C(=O)Nc1cc(OC)ccc1OC)n1c(=O)c(C(F)(F)F)nc2ccccc21 (stereo unspecified) | -3.27 | 
COc1ccc(CCNC(=O)c2cc3sccc3n2C)cc1OC |  | 20.6 µM (active)
O=c1[nH][nH]c2c1[C@H](c1ccc(Cl)cc1)O[C@H](CCc1ccccc1)C2 | 3.7 | 
CCCCCCN1C[C@H](O)[C@@H](n2cc(C3CC3)nn2)C[C@@H]1c1ccc(Cl)cc1 | 0 | 
CCCN(CCC)C(=S)Nc1cc(C(=O)OC)ccc1C(=O)OC |  | 20.6 µM (active)
Cc1cccc(C(=O)OCC(=O)Nc2sccc2C(N)=O)c1C | 1.57 | 

Structure (SMILES) | activity change, negative = cytotoxicity [%] | Potency
Cc1ccc(N2CC(c3nnc(Cc4ccccc4Cl)o3)CC2=O)cc1 (stereo unspecified) | 2.41 | 
COc1cc(C(=O)OC(C)C(=O)NCC2CCCCC2)cc(NC(=O)c2ccco2)c1OC (stereo unspecified) |  | 20.6 µM (active)
COc1cccc(CNC(=O)Cc2csc3nc(-c4ccccc4)cn23)c1 | 2.91 | 
O=C(CCc1ccccc1)NCc1ccc2c(c1)CCN2C(=O)c1ccccc1 |  | inactive
CN(CC(=O)Nc1cccc2c1CCCC2)S(=O)(=O)c1ccc(Cl)cc1 | -1.34 | 
Cc1cccc(NC(=O)Nc2ccc(OCc3ccccc3)cc2)n1 | -0.32 | 
CCc1ccc2oc(-c3ccc(C)c(NC(=O)/C=C/c4ccco4)c3)nc2c1 | 22.1 | 
CCCNC(=O)C1(C)CCN(C(=O)c2cc(F)ccc2C)C1 (stereo unspecified) | 4.07 | 
CC[C@@H]1CC2=C(C(=O)OC(C)(C)O2)[C@@H](CC)O1 | 2.71 | 
COc1ccc2[nH]c(=S)cc(C)c2c1 |  | 14.6 µM (active)
OC[C@H]1O[C@@H](c2nc(-c3nc(-c4ccc(F)cc4)no3)cs2)[C@H](O)[C@@H](O)[C@H]1O | -0.61 | 
CCC(C)(C)n1nnnc1CN1CCN(c2nc3ccc(C)cc3cc2C#N)CC1 |  | 23.1 µM (active)
CSCCC(c1nnnn1Cc1ccccc1)N1CCN(C/C=C/c2ccccc2)CC1 (stereo unspecified) | -8.22 | 
Cc1ccc(S(=O)(=O)N2CCN(C(=O)CCC(=O)NC3CCCc4ccccc43)CC2)cc1 (stereo unspecified) |  | 23.1 µM (active)
O=C(CCc1nc2sc3c(c2c(=O)[nH]1)CCCC3)NCC(=O)Nc1ccccc1Br | -26.1 | 
O=S1(=O)C[C@@H](N2CCN(CCO)CC2)[C@H](COCc2ccccc2)N1 | -9.39 | 
COc1ccc(C(=O)OC(C)C(=O)NC2CCCC2)cc1S(=O)(=O)N1CCOCC1 (stereo unspecified) | 4.6 | 
O=C(Nc1cccc(S(=O)(=O)NC2=NCCC2)c1)c1ccc(F)cc1F | -4.99 | 
COc1ccc(Br)cc1C(=O)NC(=S)Nc1cc(-c2nc3ccccc3[nH]2)ccc1C | -18.6 | 
COc1cc(NS(=O)(=O)c2ccc(NC(C)=O)cc2)cc(OC)c1 | -3.57 | 
COc1cc(C(O)c2nc(-c3cccc(C(=O)O)c3)cs2)ccc1F (stereo unspecified) | 0 | 
CCOC(=O)c1[nH]c(C)c(C(=O)OCC(=O)N2c3ccccc3CC2C)c1C (stereo unspecified) |  | 2.06 µM (active)
Cc1nn(Cc2ccc(Cl)cc2)c(Cl)c1/C=N/NC(=O)c1cccnc1 | 1.6 | 
